From PubChem
Luciferase inh – Firefly luciferase inhibition profiling of diverse chemical library using quantitative high-throughput screening | hit rate 2.5% among 76,000 | AID 1347043, 2019 | Potency, µM (doses to about 115 µM), most hits filed as inhibitors | purified P. pyralis luciferase, luminescence, biochemical | Luciferin 4-monooxygenase (Photinus pyralis), P08659; further: nearly all actives have a fitted effect of over 65% in size
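Luminescence read by CCD imaging after purified firefly luciferase (10nM final) was added to substrate buffer holding 10uM D-luciferin and 10uM ATP, pH 7.5, pre-dosed with compound.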
NPR1 antag – Natriuretic polypeptide receptor (hNpr1) antagonism - Primary qHTS | HEK293 hNpr1 GloSensor cGMP, ANP-stimulated luminescence | Potency, µM (highest dose often 46.3 µM), hits mostly inhibitors | hit rate 1.6% among 76,000 | AID 1347048, 2019; calls by dose curve; further: nearly all actives have a fitted effect of over 60% in size
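HEK293 cells stably expressing human Npr1 and cGMP GloSensor pGS-40F, loaded 2 h with 2% GloSensor reagent, given compound 30 min at room temperature. Luminescence read before and 20 min after 0.1 nM hNppA.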
HEK293 tox – Cytotoxic Profiling in HEK 293 Cell Line of Diverse Libraries Using Quantitative High-Throughput Screening | hit rate 6.6% among 94,000 | Potency, µM (titrated, usually from 115 µM), actives largely listed as inhibitors | HEK 293 viability, ATP luminescence (CellTiter-Glo), 48-72 h; further: nearly all actives have a fitted effect of over 60% in size
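Read-out: CellTiter-Glo ATP luminescence. Cells: HEK 293, 250 cells/well. Exposure: 48 or 72 hr, 37 degree Celsius.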
NIH3T3 tox – Cytotoxic Profiling in NIH 3T3 Cell Line of Diverse Libraries Using Quantitative High-Throughput Screening; NIH 3T3 viability, CellTiter-Glo ATP luminescence, 48-72 h; hit rate 4.3% among 94,000; Potency, µM (doses to about 96.7 µM), hits mostly inhibitors; further: nearly all actives have a fitted effect of over 55% in size
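First NIH 3T3 cells are plated at 400 cells/well; next compound is pinned in; then plates incubate 48 or 72 hr at 37 °C; finally CellTiter-Glo is added and luminescence read after 10 min.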
GPT2 inhibitor – Primary qHTS assay for inhibitors of Glutamate pyruvate transaminase 2 (GPT2). Alanine aminotransferase 2 (Homo sapiens), Q8TD30. Recombinant GPT2, coupled pyruvate oxidase/HRP Amplex Red fluorescence. Potency, µM (doses to about 57.7 µM), hits mostly inhibitors. hit rate 0.25% among 100,000; further: nearly all actives have a fitted effect of over 60% in size
Target sequence (Q8TD30 whole entry, looked up): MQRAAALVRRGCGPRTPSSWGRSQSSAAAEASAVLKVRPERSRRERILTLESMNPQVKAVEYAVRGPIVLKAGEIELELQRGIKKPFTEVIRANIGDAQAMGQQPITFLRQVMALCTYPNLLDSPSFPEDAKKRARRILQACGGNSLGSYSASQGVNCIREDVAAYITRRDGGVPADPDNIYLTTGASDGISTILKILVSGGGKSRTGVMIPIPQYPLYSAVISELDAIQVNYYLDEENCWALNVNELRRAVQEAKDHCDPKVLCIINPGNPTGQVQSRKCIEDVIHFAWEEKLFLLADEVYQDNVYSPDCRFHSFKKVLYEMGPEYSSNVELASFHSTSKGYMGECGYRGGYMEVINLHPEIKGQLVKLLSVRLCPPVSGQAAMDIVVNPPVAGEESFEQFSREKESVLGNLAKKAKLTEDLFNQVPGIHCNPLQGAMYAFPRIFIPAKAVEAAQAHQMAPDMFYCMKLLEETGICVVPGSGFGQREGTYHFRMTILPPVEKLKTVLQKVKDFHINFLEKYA
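Fluorescence of coupled pyruvate oxidase/HRP/Amplex Red system (50uM Amplex, 30 min, dark) reports pyruvate formed by GPT2. Enzyme reaction: 10ng/uL GPT2, 2mM L-alanine, 250uM a-KG, 30 min room temperature, pH 7.5; 50uM AOA control.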
Hits are given with their value; . = inactive; ? = inconclusive; / = no result given; ! = not active in a repeat. Most compounds without a hit are left out; they make up all but 10% or so of the library. Unless noted, the call rests on the fitted dose curve; in most records, active means well fitted curve in the direction sought with a large enough effect; inconclusive means small, poorly fitted or top-dose-only effect, or another doubt; inactive means no such curve, though single readings can be large; an effect the other way counts as inactive or inconclusive.

SMILES | Luciferase inh | NPR1 antag | HEK293 tox | NIH3T3 tox | GPT2 inhibitor
CC1=C[C@@H](CNCc2ccccn2)[C@H](C(C)C)C[C@H]1Cc1nnc(-c2ccc(N(C)C)cc2)o1 | . | . | 11µM | ? | .
CC(C)CN(C1CCN(C)CC1)C1CN(C(=O)c2cccs2)C1 | / | / | . | . | .
CCn1nccc1C(=O)N1CC(c2nc(CCOc3cccc(C)c3)no2)C1 | . | . | ? | . | .
Cc1nc2ccccc2nc1CN1CCC2(CCC(=O)N(CCO)C2)CC1 | . | . | ? | ? | .
CC(C)C1=NOC2(CCN(C(=O)c3ccc4c(c3)OCO4)C2)C1 (configuration not stated) | / | / | . | 79.4µM | .
COc1ccc(CN2C(=O)[C@@H]3C[C@@H](CN3Cc3ccccc3)Oc3ccccc32)cc1 | . | . | 50.1µM | ? | .
COc1ccc(-c2cccc(COc3ccc4c(cnn4CC[S+](C)(=O)[O-])c3)c2)cc1 | ? | . | ? | ? | .
COc1cccc(N2CCN(C(=O)CCC[C@H]3NC[C@@H]4C[C@H]3CN(Cc3ccccc3)C4)CC2)c1 | . | . | ? | ? | ?
O=C(c1ccco1)N1CCC2(CC1)NCCc1c2[nH]c2ccccc12 | . | . | ? | . | .
O=C(Nc1cc(C2CC2)nn1-c1ccccc1)c1cccc(Cl)c1 | / | / | ? | ? | .
C[S+](=O)([O-])CCn1ncc2cc(OCc3cccc(-c4ccccc4F)c3)ccc21 | 15.8µM | ? | 50.1µM | ? | .
COc1ccc(N2CCN(C(=O)C3(CCO)CC34CCOCC4)CC2)cc1 (configuration not stated) | / | / | . | . | ?
Cc1cc(C(=O)N2CC(Oc3ccc(-c4nc(-c5ccccc5)no4)cc3)C2)n(C)n1 | ? | 5.6µM | 11µM | ? | .
CC1(C)[C@H]2CC[C@@H](CNC(=O)c3ccc(Cl)cc3)[C@@H]1C2 | . | . | ? | 40µM | .
O=C(C1CCN(c2nccc(Nc3ccccc3Cl)n2)CC1)N1CCC(c2ccccc2)CC1 | / | / | 31.6µM | 39.8µM | .
COc1cc(-c2ccnc3nc(CCC4CCCC4)nn23)cc(OC)c1OC | . | . | . | 5.6µM | ?
COc1ccccc1-c1ccc(CN2CCCCC2C(=O)NCc2ccccc2F)cc1 (configuration not stated) | / | / | 40µM | ? | /
O=C1c2cnc(-c3ccc(O)c(F)c3)nc2OCCN1c1ccccc1 | ? | . | 44.7µM | 8.91µM | .
CC(C)N1CCC2(CC1)CN(C(=O)c1ccncc1)Cc1ccccc1O2 | / | / | . | . | .
Cc1coc2c1C(=O)C(=O)c1c-2ccc2c(C)cccc12 | / | / | / | / | 2.2µM!
O=C(O)CCn1ncc2cc(OC3CCN(C(=O)Oc4ccccc4)CC3)ccc21 | . | . | . | ? | .
COc1ccc(-c2cc(C(=O)NC3CCC3)c3cnn(C)c3n2)cc1 | / | / | . | . | /
COc1cccc(-c2ccc(CN3CCCC(N[S+](=O)([O-])c4ccc(C)cc4)C3)cc2)c1 (configuration not stated) | / | / | 28µM | ? | .
COc1ccccc1CN1CCc2ncc(C(=O)Nc3ccccc3)n2CC1 | . | . | ? | ? | .
COc1ccc(Nc2ccnc(N3CCN(C(=O)NC4CCCC4)CC3)n2)cc1 | / | / | 45µM | ? | .
SMILES | Luciferase inh | NPR1 antag | HEK293 tox | NIH3T3 tox | GPT2 inhibitor
CC(C)(C)CN1CCOC[C@H]1c1ncc(-c2ccccc2)[nH]1 | . | . | 79µM | ? | .
CCn1ccc(C(=O)NC2CCCN(c3cc(-c4ccc(OC)cc4)[nH]n3)C2)n1 (configuration not stated) | 28.2µM | . | ? | . | .
CC1=C[C@@H](CNCc2ccccn2)[C@H](C(C)C)C[C@H]1Cc1nnc(-c2ccccc2)o1 | . | ? | 79µM | ? | .
Cc1ccc(C(=O)N[C@H]2C[C@@H](c3nc(-c4ccc5c(c4)OCO5)no3)N(C)C2)cc1 | . | . | ? | 79µM | .
Cc1noc(C)c1[S+](=O)([O-])N1CCC(C(=O)N2CCC3(CC2)CC(=O)Nc2ccccc2O3)CC1 | / | / | ? | ? | .
COc1ccc(-c2n[nH]c3c2CC(=O)N(CC2CCOCC2)C3)cc1F | . | . | ? | ? | .
Cc1ccc(Nc2ccnc(N3CCC(NC(=O)Nc4ccc(Cl)cc4)CC3)n2)cc1 | / | / | 25µM | 22µM | .
Cc1ccc(C(=O)N2CCC(C(=O)N3CCC(N4Cc5ccccc5C4=O)CC3)CC2)cc1 | / | / | . | . | .
COc1ccc(F)cc1-c1cccc(C(=O)NCC(=O)NCc2ccc(C(F)(F)F)cc2)c1 | / | / | 40µM | 40µM | /
O=C(N[C@@H](Cn1cc(Cl)c(=O)[nH]c1=O)C(=O)O)C1CCCCC1 | . | . | . | . | .
Cc1ccc(Nc2ccnc(N3CCCC3C(=O)N3CCC(c4ccccc4)CC3)n2)cc1 (configuration not stated) | / | / | 31.6µM | 31.6µM | .
O=C(C1CCCN1C(=O)c1cccc(-c2cccnc2)c1)N1CCOCC1 (configuration not stated) | / | / | . | . | /
COc1ccc(C(=O)N2CCCC(C(=O)N3CCC(c4nc5ncccc5[nH]4)CC3)C2)cc1 (configuration not stated) | / | / | . | . | .
Cc1cccc(-c2cccc(CN3CCCC(C(=O)N4CCN(C)CC4)C3)c2)c1 (configuration not stated) | / | / | 25.1µM | ? | .
CNC(=O)[C@@H]1CN(C(=O)c2c[nH]c3ccccc23)C[C@H]1COC | . | . | . | . | .
CCN1CCC2(Cc3ccccc3CN(C(=O)Cc3ccc(OC)cc3)C2)C1 (configuration not stated) | / | / | . | . | .
O=C(C1CCOCC1)N1CCC(Oc2ccccc2-c2nc(-c3ccccc3)no2)C1 (configuration not stated) | . | . | 32µM | ? | .
O=C(NCC1CC1)c1ccc2nnc(-c3ccoc3)n2c1 | / | / | . | . | .
COc1cccc(C(=O)N2CCCC(Cc3noc(-c4ccncc4)n3)C2)c1 (configuration not stated) | . | . | ? | . | .
CCN1c2cc(C(=O)Nc3ccccc3)ccc2C(=O)N2CCCCCC21 (configuration not stated) | . | . | 39.8µM | ? | .
O=C1Nc2ccccc2O[C@H]2C[C@@H]1N(Cc1ccnc3ccccc13)C2 | . | . | . | ? | .
